Results reported in PubChem BioAssay AID2435 (The Scripps Research Institute Molecular Screening Center, 2010).
Screen size: about 320,000 compounds; about 1,000 (0.31%) were called active. For the sample, actives were picked, then their nearest neighbours and some compounds at random. A number with no mark means an inactive call.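 The calls were made as follows: active = activation above the mean of all tested compounds plus 3 SD, cutoff set per screening run (cut at about 20% in these data); inactive = the rest.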

These molecules were tested against Oxytocin receptor (Homo sapiens) (UniProt P30559) (assay: oxytocin receptor activation by calcium flux – fluorescence, CHO-OTR cells, Fluo-8 calcium, primary screen (AID 2435;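 also: peak over basal fluorescence ratio from a 100 s FLIPR kinetic read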)). Conditions: Fluo-8 calcium fluorescence, at 3 µM, stronger effect = higher value, normalized: DMSO 0%, oxytocin 100%.
Sequence of Oxytocin receptor (Homo sapiens) (P30559 whole entry, looked up): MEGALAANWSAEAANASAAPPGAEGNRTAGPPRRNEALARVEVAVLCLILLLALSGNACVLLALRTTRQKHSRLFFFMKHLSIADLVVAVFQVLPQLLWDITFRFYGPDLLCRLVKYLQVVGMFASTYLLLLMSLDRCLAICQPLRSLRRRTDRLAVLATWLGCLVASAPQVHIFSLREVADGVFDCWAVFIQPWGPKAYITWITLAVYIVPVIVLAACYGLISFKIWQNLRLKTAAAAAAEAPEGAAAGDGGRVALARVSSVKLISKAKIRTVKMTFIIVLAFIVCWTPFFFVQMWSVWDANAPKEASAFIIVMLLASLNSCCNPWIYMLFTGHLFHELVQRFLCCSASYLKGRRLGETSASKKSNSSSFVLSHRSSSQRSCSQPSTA
Molecule COc1ccccc1NC(=O)CCCc1c[nH]c2ccccc12 has an activation of -0.34%. COc1cc(C(F)(F)F)c(C(=O)N(C)c2ccc(Cl)cc2)cn1 showed an activation of -1.66%. For CCOc1ccc(C)cc1S(=O)(=O)NC1CCCCCC1, the activation was -1.02%. With COC(=O)c1sc(-c2ccc(C(C)(C)C)cc2)cc1NC(=O)/C=C/C(=O)O the activation was 21.9% (active). Work on Cc1ccccc1CCNC(=O)C1CCC(=O)N(Cc2ccc(Cl)cc2)C1 (stereo not drawn) yielded an activation of -1.42%. With Cc1cc(C)c(S(=O)(=O)N2C=CC(C(F)(F)F)=NCC2)c(C)c1 the activation was 0.69%. COc1ccc(Cn2c(O)c(/C=C3/C=CC=N3)c(=O)[nH]c2=O)cc1 showed an activation of -0.07%. For O=C(Cc1c(F)cccc1Cl)Nc1ncc([N+](=O)[O-])s1, the activation was 8.99%. Work on Cc1cc(C)cc(OCC(=O)NC(C)c2ccccc2)c1 (stereo not drawn) yielded an activation of -2.21%. CN(C)c1ccc(C=C2C(=O)OC3(CCCC3)OC2=O)cc1 showed an activation of 3.44%. CN(C)CCN(C(=O)C1=COCCO1)c1nc2ccc(Cl)cc2s1 was tested, and the activation was 1.72%. In the case of Brc1ccc(C2=CC(c3ccco3)n3ncnc3N2)cc1 (stereo not drawn), the activation is reported as 16.4%. In the case of COc1cc(/C=C(\C#N)c2nc3c(s2)CC(C)CC3)ccc1O (stereo not drawn), the activation is reported as 12.7%. In the case of CCOc1ccc(/C=C(/NC(=O)c2ccccc2)C(=O)NCCC(=O)O)cc1, the activation is reported as 0.74%. O=C(CSc1ncnc2sccc12)N1CCN(C(=O)c2cccs2)CC1 was tested, and the activation was 1.17%. For COc1ccc(CN2C(=O)CC(Cc3ccc(C)cc3)C2=O)cc1OC (stereo not drawn), the activation was -1.49%. Molecule O=C(NCC1CCN(Cc2ccccc2Cl)CC1)Nc1cccc(Cl)c1 has an activation of 4.22%. In the case of Oc1ccc2ccc3cccc[n+]3c2c1, the activation is reported as 65.3% (active). With O=C(c1ccco1)N1CCN(C(=O)C2CC(c3ccc(F)cc3)=NO2)CC1 (stereo not drawn) the activation was 38.1% (active). COc1ccc(Cl)cc1NC(=O)NCC1CCN(Cc2ccccc2F)CC1 was tested, and the activation was 19.8% (active). Work on N#CCCN(C(=O)COC(=O)c1ccc2c(c1)OCCO2)c1ccccc1 yielded an activation of 1.54%. For CCCCCCCCCCOC(=O)Cn1c(COc2cccc(OC)c2)[n+](C)c2ccccc21, the activation was 21.5% (active). O=C(OCCN=C1NS(=O)(=O)c2ccccc21)c1cccc([N+](=O)[O-])c1 showed an activation of 1.88%. Molecule O=C(NCc1ccco1)/C(=C/c1cccc([N+](=O)[O-])c1)NC(=O)c1ccco1 has an activation of -0.34%. For COc1ccc(/C=C2\SC(=S)N(CCC(=O)Nc3cccc(C(=O)O)c3)C2=O)cc1OC, the activation was -0.74%. For O=C(NCCC1CCCCN1S(=O)(=O)c1ccc(Cl)cc1)C(=O)NCc1ccco1 (stereo not drawn), the activation was -1.1%. CC1CCN(CCC(=O)Nc2ccccc2)CC1 showed an activation of -0.16%. Molecule O=c1c2ccccc2nc2n1C(CSCc1ccccc1)CS2 (stereo not drawn) has an activation of 0.87%. Cc1ccc(OCC(=O)NNC(=S)NCc2ccccc2)cc1 showed an activation of -1.15%. Molecule CCCC(O)(c1ccc(OC)cc1)C(CN(C)C)c1ccccc1 (stereo not drawn) has an activation of 1.32%. For Cc1cc(S(=O)(=O)c2cc3ccc(O)c(C)c3oc2=O)ccc1F, the activation was 20.6% (active). With Cc1ccc(OS(=O)Nc2cccc3nccnc23)cc1 (stereo not drawn) the activation was 0.23%. For Cc1ccc(C)c(CN2CCC(CNC(=O)Nc3ccc(C)c(F)c3)CC2)c1, the activation was 2.73%. With Cc1nn(C)cc1N1C(=O)c2cccc3c(N)ccc(c23)C1=O the activation was 70.2% (active). With COc1cc(NC(=O)CSC(=S)N2CCCC2)c(OC)cc1Cl the activation was -1.55%. O=C(NCCCc1ccccc1)C(=O)NCC1OCCN1S(=O)(=O)c1ccccc1 (stereo not drawn) showed an activation of -0.3%. CCNC(=S)NNC(=O)Cc1ccccc1 was tested, and the activation was 1.03%. With CCOC(=O)CC1C(=O)NCCN1c1nc2c(C)cccn2c(=O)c1/C=C1\SC(=S)N(C(C)CC)C1=O (stereo not drawn) the activation was 23.3% (active). Cc1onc(-c2ccccc2)c1C(=O)Nc1ccccc1C#N was tested, and the activation was -1.5%. CN(C)CC(O)COc1ccc(C(C)(C)c2ccc(OCC(O)CN(C)C)cc2)cc1 (stereo not drawn) gave an activation of 1.29%. Molecule COc1cc(NC(=O)CN2C(=O)NC(C)(c3ccc(OC(F)F)cc3)C2=O)cc(OC)c1OC (stereo not drawn) has an activation of 2.87%. In the case of Cc1ccc(S(=O)(=O)N(CC(=O)NN=C2CCN(C)CC2)c2ccc(F)cc2)cc1, the activation is reported as -1.6%. Work on Cn1c2ccccc2c(=O)c2c(O)cccc21 yielded an activation of -1.89%. Work on Cc1cc(S(=O)(=O)N2CCOCC2)ccc1OCC(=O)Nc1cccc(C(F)(F)F)c1 yielded an activation of 0.91%. For CCOc1ccc(Cn2nnc(C(=O)Nc3ccc(OC)cc3OC)c2N)cc1, the activation was 25.1% (active). With CCCc1cc(=O)[nH]c(SCC(=O)N2CCN(S(=O)(=O)c3ccc(C)cc3C)CC2)n1 the activation was -1.06%. COc1cc(NC(=O)NCC2CCN(Cc3ccc(C)cc3)CC2)cc(OC)c1OC gave an activation of 1.34%. CN(C)CCCN(C(=O)c1ccc(S(=O)(=O)N2CCCCCC2)cc1)c1nc2ccc(Br)cc2s1 was tested, and the activation was 20.8% (active). CC(Oc1cccc(Cl)c1)C(=O)Nc1ccc(S(=O)(=O)Nc2ncccn2)cc1 (stereo not drawn) was tested, and the activation was 1.17%. For Cc1ccccc1CSc1nnc(-c2ccccc2)c(=O)[nH]1, the activation was 0.69%. CN(c1ccccc1)c1ccc(/C=c2\s/c(=C(/C#N)C(=O)C(C)(C)C)n(Cc3ccco3)c2=O)cc1 was tested, and the activation was 20.3% (active). CC1CCN(c2c(NCc3ccc(C(=O)NCc4ccccc4)cc3)c(=O)c2=O)CC1 was tested, and the activation was 0.21%. Work on OCCN(Cc1ccccc1)Cc1ccc(Cl)cc1 yielded an activation of -0.86%. O=C(NC1CC1)C1=C[C@H](c2c[nH]c3ccccc23)C[C@H](OCc2ccc(CO)cc2)O1 was tested, and the activation was -0.84%. COc1ccccc1CNS(=O)(=O)c1cc2c3c(c1)CCC(=O)N3CCC2 was tested, and the activation was 2.19%. In the case of Cc1onc(-c2c(Cl)cccc2Cl)c1C(=O)NNC(=O)c1c(-c2c(Cl)cccc2Cl)noc1C, the activation is reported as -1.38%. Cc1ccc(OCC(=O)NCCCNC(=O)c2ccco2)cc1C was tested, and the activation was 0.98%. Molecule COc1ccc(C(=O)NNC(=O)c2cc(C)[nH]n2)cc1 has an activation of -1.68%.
